According to PubChem BioAssay (NCI):
The panel holds about 83,000 compounds, 20% with a hit somewhere; the sample as a whole holds those more often.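 Values shown are percent growth following 48 h exposure of cells in 96-well plates to a single concentration of compound; below 10 was considered active.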 A number with no mark means an inactive call. Activity calls are given as the source filed them.

Legend:
Experiment in all cases: NCI-60 one-dose screen, 48 h (100 = growth as untreated, 0 = no growth, -100 = all killed)
Details in all cases: 10 µM unless noted
T-47D breast = system: T-47D breast
BT-549 breast = system: BT-549 breast
MDA-MB-435 melanoma = system: MDA-MB-435 melanoma
SW-620 colon = system: SW-620 colon
MCF7 breast = system: MCF7 breast
HCC-2998 colon = system: HCC-2998 colon
KM12 colon = system: KM12 colon
MDA-MB-468 breast = system: MDA-MB-468 breast
HCT-116 colon = system: HCT-116 colon

Compound	growth (T-47D breast)	growth (BT-549 breast)	growth (MDA-MB-435 melanoma)	growth (SW-620 colon)	growth (MCF7 breast)	growth (HCC-2998 colon)	growth (KM12 colon)	growth (MDA-MB-468 breast)	growth (HCT-116 colon)
CCOC(=O)C1=C(N)N(c2ccccc2)C2=C(C(=O)CC(C)(C)C2)C1c1ccc(N2CCOCC2)cc1 (centres undefined)	93.7%	103%	104%	101%	90.7%	108%	105%	89.6%	
O=S(=O)(Nc1cccc(-n2cnc3cc(-c4ccc(O)cc4)ccc32)c1)C1CC1	27.3%	14.3%	-21.3% (active)	31.1%	21.8%	40.8%	6.07% (active)	3.78% (active)	13.4%
CCOC(=O)COc1c(OC)c(OC)cc2oc(-c3cccc(C(=O)Nc4ccc(Cl)cc4)c3)cc(=O)c12	47.5%	21.2%	-11.8% (active)	37.6%	15.7%	76%	16.2%	68%	22.7%
O=C(COc1ccc(NC(=O)Nc2ccccc2)cc1)N=Nc1c(O)[nH]c2ccc([N+](=O)[O-])cc12	-43.7% (active)	-42.6% (active)	-18.3% (active)	4.08% (active)	-2.45% (active)	-47.9% (active)	-62% (active)	-69.7% (active)	
COC1=C[C@]23CCC(=O)N2CCc2cc4c(cc2[C@@H]3[C@@H]1OC(=O)[C@H](C)O)OCO4	42.4%	2.51% (active)	34.6%	13.6%	-5.57% (active)	-29.9% (active)	18.9%	-17% (active)	1.88% (active)
COc1cc(C2CC(c3cc(OC)c(OC)c(OC)c3)=NN2c2ccccc2)ccc1OCc1ccc(C)cc1 (centres undefined)	79.9%	103%	97%	94.3%	81.3%	110%	96.9%	92.2%	80.6%
CC1(C)CC[C@]2(C(=O)Nc3ccccc3)CC[C@]3(C)C(=CCC4[C@@]5(C)C[C@@H](O)[C@H](O)[C@@](C)(CO)C5CC[C@]43C)C2C1 (some centres undefined)	26.9%	57%	47.9%	72.2%	19.6%	81.9%	55.7%	22.2%	
CN(C)CCOc1ccc(C(=O)C2[C@H](c3ccc(Cl)cc3)[C@@H](c3ccccc3)NC23C(=O)Nc2ccccc23)cc1 (some centres undefined)	67.9%	81.8%	44.6%	-57.7% (active)	-20.8% (active)	-59.9% (active)	33.4%	-26% (active)	22%
Nc1nc(C(F)(F)F)cs1	99.4%	114%	100%	104%	93.2%	105%	100%	101%	111%
CC(C)C(C(=O)O)n1c(O)c(/C=C2/C=c3cc4c(cc3=NC2=O)OCO4)sc1=S (centres undefined)	103%	111%	107%	108%	90.4%	110%	103%	101%	
COc1cc2oc(-c3cccc(C(=O)Nc4ccc(Cl)cc4)c3)cc(=O)c2c(OCCNC(=O)[C@H](CCC(=O)OC(C)(C)C)NC(=O)OC(C)(C)C)c1OC	78.7%	100%	100%	112%	83%	118%	102%	105%	95.6%
C#C[C@]1(O)CC[C@H]2[C@@H]3CC=C4c5sc(-c6ccc([N+](=O)[O-])cc6)nc5CC[C@]4(C)[C@H]3CC[C@@]21C	24.9%	36.8%	26.7%	-12.5% (active)	0.614% (active)	-49.2% (active)	-27.1% (active)	-17.8% (active)	0.46% (active)
Brc1ccc(-c2n(Cc3ccc4ccccc4c3)c(-c3ccccc3)c(-c3ccccc3)[n+]2Cc2ccc3ccccc3c2)cc1	-76.7% (active)	-96.7% (active)	-91% (active)	-86% (active)	-69.8% (active)	-88.9% (active)	-93.4% (active)	-71.2% (active)	
C/C(=N\N=C1/C(=O)Nc2ccc(Cl)cc21)c1ccc2c(c1)Nc1ccccc1S2	11.9%	-32.1% (active)	-35.2% (active)	-27.8% (active)	-9.38% (active)	-48.2% (active)	-79.3% (active)	2.73% (active)	-43% (active)
COc1ccc(-c2c(Nn3cnnn3)no[n+]2[O-])cc1	48.8%	61.1%	44.4%	41.5%	31%	56.2%	68.2%	46.3%	
CCOC(=O)/C=C/c1cccc2c1C(=O)NC(C)(c1cc3cc(Br)ccc3oc1=O)N2 (centres undefined)	18.2%	-66.3% (active)	54.7%	61.2%	35.3%	68.8%	41.1%	32.3%	32.2%
Nc1nc(-c2ccccc2)c(N=Nc2ccc([N+](=O)[O-])cc2Cl)s1	40.7%	82.9%	87.1%	90.3%	68.1%	99.9%	90.4%	55.8%	70.1%
CCCCSc1nc(NCCc2c[nH]c3ccccc23)c(C#N)c(-c2ccc(F)cc2)n1	48.5%	101%	73.1%	60.4%	44.8%	64.9%	32%	69.8%	26.5%
COc1ccc2[nH]cc(-c3cc(N)n4nc(-c5cn(C)c6ccccc56)cc4n3)c2c1	-73.3% (active)	-75.2% (active)	-81% (active)	-46.1% (active)	-82.2% (active)	-81.3% (active)	-69.9% (active)	-80.1% (active)	-85.9% (active)
COc1ccc2oc3c4[nH]c5ccccc5c4c4c(c3c2c1)C(=O)N(C(=O)OC(C)(C)C)C4=O	-7.22% (active)	-44.2% (active)	-26.4% (active)	6.81% (active)	-25.9% (active)	23.2%	-18.9% (active)	-22.9% (active)	1.65% (active)
CC1(C)CC[C@]2(C(=O)Nc3ccc(Br)cc3)CC[C@]3(C)C(=CCC4[C@@]5(C)C[C@@H](O)[C@H](O)[C@@](C)(CO)C5CC[C@]43C)C2C1 (some centres undefined)	-9.58% (active)	-35.4% (active)	3.33% (active)	18.8%	1.85% (active)	-33.4% (active)	-52.9% (active)	-3.95% (active)	
Cc1cc(=O)oc2cc(OCCOc3ccc(/C=C/C(=O)Nc4ccccc4N)cc3)ccc12	15.3%	-49.2% (active)	42.7%	27.4%	5.65% (active)	37.9%	13.7%	-45% (active)	16.1%
COc1ccc(-c2nc3ccc(C(=O)NN4C(=O)c5ccc([N+](=O)[O-])cc5C4=O)cc3[nH]2)cc1	97%	105%	98.3%	101%	83%	108%	101%	89.7%	102%
COCOc1cc2oc(C(=O)N[C@@H](Cc3ccccc3)C(O)C(=O)NCc3ccccc3)c(C)c(=O)c2cc1OCOC (some centres undefined)	98%	95.9%	38.9%	103%	67.5%	114%	64.8%	79.9%	-15.3% (active)
C=C1CCC2C3(C)COC(c4ccccc4)OC3CCC2(C)C1CC(Sc1ccccc1)C1=CCOC1=O (centres undefined)	33.1%	-19% (active)	45.8%	14.8%	17%	36.8%	47.5%	27.3%	4.36% (active)
Cn1cc(-c2cc(N)n3nc(-c4cn(C)c5ncccc45)cc3n2)c2cccnc21	89%	62.5%	92.9%	71.7%		-55.5% (active)	87.8%	45%	62.7%
COc1cc2c(c(OC)c1OC)C(=O)CC(c1cccc(NC(=O)c3cccc([N+](=O)[O-])c3)c1)O2 (centres undefined)	18.6%	-7.24% (active)	-16.8% (active)	34.9%	12.3%	76.4%	2.26% (active)	8.62% (active)	
